Shown are actives, neighbours in structure and some others; about 6% of the full set was active somewhere.
D1 agonist – activates the human D1 dopamine receptor. HEK293 T-REx D1 cells, calcium flux, agonist mode. activation, % at 2 µM. 360,000 compounds, 1% hits; in the data active = activation above about 30%; note: 0% is about no effect
Target sequence (P21728 whole entry, looked up): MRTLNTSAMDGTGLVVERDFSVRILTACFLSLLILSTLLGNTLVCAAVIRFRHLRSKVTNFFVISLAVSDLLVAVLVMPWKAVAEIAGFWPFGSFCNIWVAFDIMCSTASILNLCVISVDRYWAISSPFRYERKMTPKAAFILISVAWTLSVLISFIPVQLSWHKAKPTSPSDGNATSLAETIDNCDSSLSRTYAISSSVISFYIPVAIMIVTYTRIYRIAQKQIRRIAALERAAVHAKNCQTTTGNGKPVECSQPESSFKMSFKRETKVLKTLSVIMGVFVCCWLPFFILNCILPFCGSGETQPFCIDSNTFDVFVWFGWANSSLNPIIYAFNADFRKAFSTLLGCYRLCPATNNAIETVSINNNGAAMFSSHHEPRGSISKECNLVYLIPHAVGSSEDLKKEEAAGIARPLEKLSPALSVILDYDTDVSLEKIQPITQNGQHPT
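Agonism was scored from calcium flux recorded over 180 s (1 read/s) after pintool compound addition, following a 10-cycle baseline. Cells were inducible force-coupled HEK293 TREx D1, plated overnight at 30 C and loaded with no-wash calcium dye.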
DRD3 antagonist – antagonists of human D3 dopamine receptor; AID 652054; D3R cells, DiscoveRx beta-arrestin luminescence, antagonist mode; stronger effect = lower value; max response, negative = inhibition, %; 360,000 compounds, 2.5% hits; P35462; in the data active = max response below about -50%; note: % is set by controls: 0 for no effect and ±100 for the full control effect
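Cells expressing the human receptor were seeded at 1500 cells/well, incubated overnight at 37 degrees C in 5% CO2, then exposed to library compounds with dopamine controls for 90 minutes at 37 degrees C before luminescent detection.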
D1 PAM – potentiators of human D1 dopamine receptor | P21728 | AID 504651 | potentiation, % at 10 µM | HEK293 TREx D1 cells, calcium flux, dopamine EC20 potentiation | 360,000 compounds, 0.036% hits; in the data active = potentiation above about 30%; note: 0% is about no effect
D3 ag – D3 dopamine receptor (human) agonism; P35462; D3R DiscoveRx beta-arrestin cells, luminescence, 90 min; max activation, %; 410,000 compounds, 0.58% hits; in the data active = max activation above about 30%; note: 0% is about no effect
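Cells at 1500/well, incubated overnight, then treated with pinned compounds (dopamine as control) for 90 min at 37 degrees C. DiscoveRx reagent added for 30 - 60 minutes at room temperature; luminescence read.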
D1 antag – antagonists of human D1 dopamine receptor; activity change, negative = inhibition, % at 10 µM; HEK293 TREx D1 cells, calcium flux, dopamine EC80; stronger effect = lower value; P21728; 360,000 compounds, 3.2% hits; AID 504652; in the data active = activity change below about -30%; note: % is set by controls: 0 for no effect and ±100 for the full control effect
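Kinetic fluorescence of a calcium dye serves as the read-out. D1-expressing Hek293 Trex cells, induced overnight at 30 C, are exposed to compound for 180 s before an EC80 dopamine addition, then read 180 s further.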
Starred values were filed as active, the others as inactive.

How did O=C(O)c1ccccc1-c1ccc(/C=C2\SC(=O)N(c3ccccc3)C2=O)o1 do in these assays?
D1 agonist: 4; DRD3 antagonist: -4; D1 PAM: 3; D3 ag: 3; D1 antag: -7

What do the screens show for `CCOc1ccc(-c2csc(NC(=O)CSC3=NC(=O)CN3C(C)=O)n2)c2ccccc12`?
D1 agonist: -1; DRD3 antagonist: -13; D1 PAM: 3; D3 ag: -17; D1 antag: 15

How did COc1cccc(NC(=O)CSc2cc(C)[nH]c(=O)n2)c1 do in these assays?
D1 agonist: -1; D1 PAM: 4; D3 ag: 3

Results for O=C(O)CSc1nnc(-c2cccc(S(=O)(=O)N3CCOCC3)c2)n1-c1cccc(Cl)c1 ?
D1 agonist: 3; DRD3 antagonist: -7; D1 PAM: 4; D3 ag: 3; D1 antag: -31*

How did O=C1C=C(c2ccc(OC(F)(F)F)cc2)C[C@@H](c2ccc(F)cc2)C1 do in these assays?
D1 agonist: 4; DRD3 antagonist: 0; D1 PAM: 1; D3 ag: 14; D1 antag: 5

What do the screens show for `CCCCN1C(=O)C(CC(=O)NC2CCCCC2)CC(C(=O)N2CCOCC2)=C1C` (centres undefined)?
DRD3 antagonist: -54*; D3 ag: 8

What do the screens show for `CSc1nnc2c(n1)OC(c1cccc(O)c1Cl)Nc1ccccc1-2` (centres undefined)?
D1 agonist: -1; D1 PAM: -1; D3 ag: 2; D1 antag: -3

Results for N#C/C(=C\c1ccc(-c2cc(Cl)ccc2Cl)o1)C(=O)Nc1ccccc1C(=O)O ?
D1 agonist: 1; D1 PAM: -1; D3 ag: 33*; D1 antag: 1

What do the screens show for `Cc1cccc(/C=c2\s/c(=C\C(=O)C(C)(C)C)[nH]c2=O)c1`?
D1 agonist: 1; DRD3 antagonist: -8; D1 PAM: 3; D3 ag: -5; D1 antag: -13

Results for Cc1ccc(-c2cc(C(=O)NCCc3ccccc3)c3c(-c4ccc(C)cc4)[nH]nc3n2)cc1 ?
D1 agonist: 4; D1 PAM: -4; D3 ag: 6; D1 antag: 39

How did COCCN(C(=O)c1cc(-c2ccc(F)cc2)nc2ccccc12)c1c(N)n(CC(C)C)c(=O)[nH]c1=O do in these assays?
DRD3 antagonist: -7; D3 ag: 4

What do the screens show for `CCOC(=O)c1cnn(-c2ccc(NS(=O)(=O)c3ccc(Cl)cc3)cc2)c1C(F)(F)F`?
D1 agonist: 6; DRD3 antagonist: -23; D1 PAM: -5; D3 ag: -6; D1 antag: -62*

How did COc1ccccc1N1C(=O)C2C(C(=O)c3ccccc3)=NN(c3ccc(Br)cc3)C2C1=O (centres undefined) do in these assays?
D1 agonist: 35*; DRD3 antagonist: -12; D1 PAM: -2; D3 ag: -7; D1 antag: 5

How did Cc1cc(C)c2nc(N3C(=O)C(O)=C(C(=O)c4ccco4)C3c3ccco3)sc2c1 (centres undefined) do in these assays?
D1 agonist: 0; DRD3 antagonist: 75; D1 PAM: 3; D3 ag: 31*; D1 antag: 15

Results for COc1ccccc1N(CC(=O)NCCSCc1ccccc1)S(=O)(=O)c1ccc(C)cc1 ?
D1 agonist: 12; DRD3 antagonist: 14; D1 PAM: -6; D3 ag: 3; D1 antag: 1

Results for O=C(CNC(=O)c1ccccc1Br)N/N=C\c1cc([N+](=O)[O-])cc(Br)c1O ?
D1 agonist: 1; DRD3 antagonist: -76*; D1 PAM: -4; D3 ag: -27; D1 antag: -10

How did C(=C\c1ccccc1)/CN1CCN(Cc2ccc3c(c2)OCO3)CC1 do in these assays?
D1 agonist: 2; DRD3 antagonist: -61*; D1 PAM: 1; D3 ag: -12; D1 antag: 8

How did CC(C)Cn1c(=O)c2ccccc2n2c(CCC(=O)N3CCN(c4ccccc4)CC3)nnc12 do in these assays?
D1 agonist: 3; D1 PAM: -2; D3 ag: 0; D1 antag: 20

What do the screens show for `COc1cccc(-c2nnc(NC(=O)c3ccc(Cl)s3)o2)c1`?
D1 agonist: 73*; DRD3 antagonist: -18; D1 PAM: -5; D3 ag: 6; D1 antag: -36*

Results for CCOC(=O)c1cccc(-n2nnc3c(sc4nc(C)c(Br)c(C)c43)c2=O)c1 ?
D1 agonist: -1; D1 PAM: 2; D3 ag: -1; D1 antag: 6

Results for Cc1ccc2nc(N/C(=N/S(=O)(=O)c3ccc(F)cc3)c3ccccc3)sc2c1 ?
D1 agonist: 9; DRD3 antagonist: -3; D1 PAM: -13; D3 ag: 4; D1 antag: -44*

Bioassay records as filed in PubChem BioAssay.
